Experimental data reported in PubChem BioAssay AID1159580 (chemical genetic matrix, 2015).
Hit rate of the full screen: of about 5,500 compounds, about 2,000 (36%) were called active. Roughly 18% stayed inconclusive and do not appear here. No stated cut-off is given here; in the data, active means normalized growth mostly below about 0.91 (no sharp cut-off); inconclusive means no clear call, values can overlap the other calls; inactive means mostly above about 0.92. This is one part of the list.

Test: chemical genetic growth profiling, strain panel (AID 1159580);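 further: tested at 20 µM; growth read once vehicle control cultures reached saturation at 30 °C; 1 = growth at the plate median or of vehicle wells; lower values mean less growth of the strain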
Details: growth OD

Measured: normalized growth

O=c1c(O)c(-c2ccc(O)c(O)c2)oc2cc(O)ccc12
inactive: S. cerevisiae deletion strains, locus YKL009W, strain mrt4, hits give low values 1.03 | S. cerevisiae deletion strains, locus YKL068W, hits give low values 0.99 | S. cerevisiae deletion strains, locus YKL085W, strain MDH1 (second series), hits give low values 1 | S. cerevisiae deletion strains, locus YKL085W, strain MDH1, hits give low values 1 | S. cerevisiae deletion strains, locus YKL160W, strain elf1, hits give low values 0.982 | S. cerevisiae deletion strains, locus YKR026C, strain gcn3, hits give low values 1 | S. cerevisiae deletion strains, locus YKR091W, strain srl3, hits give low values 1 | S. cerevisiae deletion strains, locus YLL001W, strain dnm1, hits give low values 0.994 | S. cerevisiae deletion strains, locus YLL026W, hits give low values 0.995 | S. cerevisiae deletion strains, locus YLL041C, strain sdh2, hits give low values 0.996 | S. cerevisiae deletion strains, locus YLR027C, strain aat2, hits give low values 0.968 | S. cerevisiae deletion strains, locus YLR039C, strain RIC1, hits give low values 0.848 | S. cerevisiae deletion strains, locus YLR058C, strain SHM2, hits give low values 0.978 | S. cerevisiae deletion strains, locus YLR102C, strain apc9, hits give low values 1.01 | S. cerevisiae deletion strains, locus YLR221C, strain rsa3, hits give low values 0.95 | S. cerevisiae deletion strains, locus YLR258W, strain gsy2, hits give low values 1 | S. cerevisiae deletion strains, locus YLR262C, strain YPT6 (second series), hits give low values 0.981 | S. cerevisiae deletion strains, locus YLR262C, strain YPT6, hits give low values 0.877 | S. cerevisiae deletion strains, locus YLR320W, strain mms22, hits give low values 0.942 | S. cerevisiae deletion strains, locus YLR342W, strain FKS1, hits give low values 0.978 | S. cerevisiae deletion strains, locus YLR357W, strain rsc2, hits give low values 0.922 | S. cerevisiae deletion strains, locus YLR370C, strain arc18, hits give low values 0.978 | S. cerevisiae deletion strains, locus YLR384C, strain iki3, hits give low values 0.98 | S. cerevisiae deletion strains, locus YML016C, strain PPZ1, hits give low values 0.974 | S. cerevisiae deletion strains, locus YML032C, strain rad52, hits give low values 0.962 | S. cerevisiae deletion strains, locus YML120C, strain ndi1, hits give low values 1.01 | S. cerevisiae deletion strains, locus YML124C, strain tub3, hits give low values 1 | S. cerevisiae deletion strains, locus YMR058W, strain fet3, hits give low values 0.944 | S. cerevisiae deletion strains, locus YMR078C, strain ctf18, hits give low values 0.997 | S. cerevisiae deletion strains, locus YMR125W, strain sto1, hits give low values 1.02 | S. cerevisiae deletion strains, locus YMR129W, hits give low values 0.986 | S. cerevisiae deletion strains, locus YMR205C, strain PFK2, hits give low values 0.994 | S. cerevisiae deletion strains, locus YMR231W, strain pep5, hits give low values 0.987 | S. cerevisiae deletion strains, locus YMR263W, strain SAP30, hits give low values 0.892 | S. cerevisiae deletion strains, locus YMR307W, strain GAS1, hits give low values 0.675 | S. cerevisiae deletion strains, locus YNL067W, strain RPL9B, hits give low values 0.901 | S. cerevisiae deletion strains, locus YNL071W, strain lat1, hits give low values 0.945 | S. cerevisiae deletion strains, locus YNL128W, strain TEP1, hits give low values 0.864 | S. cerevisiae deletion strains, locus YNL209W, strain ssb2, hits give low values 0.949 | S. cerevisiae deletion strains, locus YNL248C, strain rpa49, hits give low values 0.995 | S. cerevisiae deletion strains, locus YNL250W, strain rad50, hits give low values 0.942 | S. cerevisiae deletion strains, locus YNL271C, strain bni1, hits give low values 0.978 | S. cerevisiae deletion strains, locus YNL298W, strain CLA4, hits give low values 0.965 | S. cerevisiae deletion strains, locus YNL322C, strain KRE1 (second series), hits give low values 1 | S. cerevisiae deletion strains, locus YNR049C, strain mso1, hits give low values 0.997 | S. cerevisiae deletion strains, locus YNR052C, strain pop2, hits give low values 1 | S. cerevisiae deletion strains, locus YOL012C, strain htz1 0.318 | S. cerevisiae deletion strains, locus YOL147C, strain pex11, hits give low values 1 | S. cerevisiae deletion strains, locus YOR001W, strain rrp6, hits give low values 0.935 | S. cerevisiae deletion strains, locus YOR061W, strain CKA2, hits give low values 0.955 | S. cerevisiae deletion strains, locus YOR069W, strain VPS5, hits give low values 0.997 | S. cerevisiae deletion strains, locus YOR070C, strain gyp1, hits give low values 0.968 | S. cerevisiae deletion strains, locus YOR080W, strain dia2, hits give low values 0.984 | S. cerevisiae deletion strains, locus YOR083W, strain WHI5, hits give low values 0.984 | S. cerevisiae deletion strains, locus YOR106W, strain vam3, hits give low values 0.984 | S. cerevisiae deletion strains, locus YOR136W, strain idh2, hits give low values 0.976 | S. cerevisiae deletion strains, locus YOR144C, strain elg1, hits give low values 1.01 | S. cerevisiae deletion strains, locus YOR184W, strain ser1, hits give low values 0.883 | S. cerevisiae deletion strains, locus YOR265W, strain rbl2, hits give low values 1.02 | S. cerevisiae deletion strains, locus YOR270C, strain vph1, hits give low values 1.02 | S. cerevisiae deletion strains, locus YOR290C, strain snf2, hits give low values 0.997 | S. cerevisiae deletion strains, locus YOR316C, strain cot1, hits give low values 1.01 | S. cerevisiae deletion strains, locus YPL051W, strain arl3, hits give low values 0.962 | S. cerevisiae deletion strains, locus YPL055C, strain LGE1, hits give low values 0.784 | S. cerevisiae deletion strains, locus YPL078C, strain atp4, hits give low values 1.01 | S. cerevisiae deletion strains, locus YPL106C, strain sse1, hits give low values 0.971 | S. cerevisiae deletion strains, locus YPL240C, strain hsp82, hits give low values 0.998 | S. cerevisiae deletion strains, locus YPL241C, strain CIN2, hits give low values 0.981 | S. cerevisiae deletion strains, locus YPR119W, strain clb2, hits give low values 1.01 | S. cerevisiae deletion strains, locus YPR141C, strain kar3, hits give low values 0.978 | S. cerevisiae deletion strains, locus YPR163C, strain tif3, hits give low values 0.956 | S. cerevisiae deletion strains, locus YPR167C, strain met16, hits give low values 1.01
active: S. cerevisiae deletion strains, locus YKL190W, strain CNB1, hits give low values 0.881 | S. cerevisiae deletion strains, locus YKR001C, strain vps1, hits give low values 0.857 | S. cerevisiae deletion strains, locus YLR113W, strain HOG1, hits give low values 0.571 | S. cerevisiae deletion strains, locus YLR268W, strain sec22, hits give low values 0.854 | S. cerevisiae deletion strains, locus YLR330W, strain CHS5, hits give low values 0.908 | S. cerevisiae deletion strains, locus YLR342W, strain FKS1 (second series), hits give low values 0.753 | S. cerevisiae deletion strains, locus YLR371W, strain rom2, hits give low values 0.882 | S. cerevisiae deletion strains, locus YLR418C, strain cdc73, hits give low values 0.565 | S. cerevisiae deletion strains, locus YMR223W, strain ubp8, hits give low values 0.893 | S. cerevisiae deletion strains, locus YNL153C, strain GIM3, hits give low values 0.806 | S. cerevisiae deletion strains, locus YNL183C, strain NPR1, hits give low values 0.357 | S. cerevisiae deletion strains, locus YNL233W, strain BNI4, hits give low values 0.795 | S. cerevisiae deletion strains, locus YNL307C, strain MCK1, hits give low values 0.779 | S. cerevisiae deletion strains, locus YNL322C, strain KRE1, hits give low values 0.918 | S. cerevisiae deletion strains, locus YOL006C, strain TOP1, hits give low values 0.52 | S. cerevisiae deletion strains, locus YOR231W, strain MKK1, hits give low values 0.54 | S. cerevisiae deletion strains, locus YPL256C, strain CLN2, hits give low values 0.421 | S. cerevisiae deletion strains, strain wtn01, hits give low values 0.86 | S. cerevisiae strains, strain wild type, hits give low values 0.815
